Source: the supplement of paper PMC3342239
Counter-ions that a name gives are not always drawn.

tested on: Saccharomyces cerevisiae; assay: fraction of cells in G1 phase (DNA content, flow cytometry); higher = more cells with unreplicated DNA (G1 delay); conditions: temperature: 30 C; YPD; JTY2953 pdr5 snq2 (sensitized); drug added to: cultures diluted from stationary phase; 6-7 h
Summary of the method: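 Overnight cultures of sensitized JTY2953 were diluted 1∶200 into drug at a final 20 µg/ml and fixed after 6–7 h, and further runs treated dividing JTY2953 or BY4741, fixing them 6 h and 4.33 h later respectively. All growth used YPD at 30°C with S. cerevisiae and library drugs. After ethanol fixation and SYTOX Green staining, flow cytometry recorded 10,000 events. The G1 fraction equals the Dean-Jett-Fox G1 peak area over the G1 plus G2/M areas.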

Row | Compound | fraction of cells in G1 phase
1 | CCCCN1C[C@H](O)[C@@H](O)[C@H](O)[C@H]1CO [Miglustat] (91.2063 µM) | 0.456
2 | C[C@H]1[C@H](OC(=O)CCC(=O)O)O[C@@H]2O[C@@]3(C)CC[C@H]4[C@H](C)CC[C@@H]1[C@@]24OO3 [Artesunate] (52.025 µM) | 0.556
3 | NC[C@H]1CC[C@H](C(=O)O)CC1 [Tranexamic acid] (127.226 µM) | 0.504
4 | CC1=C(CC(=O)O)c2cc(F)ccc2/C1=C\c1ccc([S+](C)[O-])cc1 (stereo not drawn) [Sulindac] (56.1137 µM) | 0.521
5 | C[C@H]1C[C@@H]2[C@H]([C@@H](O)C[C@@]3(C)[C@H]2CC[C@]3(O)C(=O)CO)[C@@]2(C)C=CC(=O)C=C12 [Methylprednisolone] (53.4072 µM) | 0.481
6 | CC[C@H](C)C(=O)O[C@H]1C[C@H](O)C=C2C=C[C@H](C)[C@H](CC[C@@H]3C[C@@H](O)CC(=O)O3)[C@H]21 [Pravastatin lactone] (49.1976 µM) | 0.451
7 | CC(C)(O/N=C(\C(=O)N[C@@H]1C(=O)N2C(C(=O)[O-])=C(C[n+]3ccccc3)CS[C@H]12)c1csc(N)n1)C(=O)O [Ceftazidime] (36.5909 µM) | 0.486
8 | OCc1cc(C(O)CNCCCCCCOCCCCc2ccccc2)ccc1O (stereo not drawn) [Salmeterol] (48.1257 µM) | 0.472
9 | CN1C(C(=O)Nc2ccccn2)=C(O)c2ccccc2S1(=O)=O [Piroxicam] (60.3587 µM) | 0.505
10 | CN1CCC(=C2c3ccccc3C=Cc3ccccc32)CC1 [Cyproheptadine] (69.5874 µM) | 0.426
11 | COC(=O)C1=C(C)NC(C)=C(C(=O)OCCN(C)Cc2ccccc2)C1c1cccc([N+](=O)[O-])c1 (stereo not drawn) [Nicardipine] (38.7597 µM) | 0.5
12 | COc1cc2c(cc1OC)-c1c/c(=N\c3c(C)cc(C)cc3C)n(C)c(=O)n1CC2 [Trequinsin HCl] (45.2489 µM) | 0.425
13 | CC=CC(=O)N(CC)c1ccccc1C [Crotamiton] (98.3833 µM) | 0.503
14 | CN(C)CCN1C(=O)c2ccccc2N(C)c2ccccc21 [Dibenzepine HCl] (67.7077 µM) | 0.479
15 | CS(=O)(=O)c1ccc([C@H](O)[C@@H](COC(=O)CN)NC(=O)C(Cl)Cl)cc1 [Thiamphenicol glycinate] (48.3934 µM) | 0.478
16 | O=C(Nc1cccc2c(=O)cc(-c3nnn[nH]3)oc12)c1ccc(OCCCCc2ccccc2)cc1 [Pranlukast] (41.5355 µM) | 0.561
17 | CC(C)NCC(O)COc1cccc2[nH]ccc12 (stereo not drawn) [Pindolol] (80.5387 µM) | 0.515
18 | COc1ccc([C@@H]2Sc3ccccc3N(CCN(C)C)C(=O)[C@@H]2OC(C)=O)cc1 [Diltiazem] (44.3459 µM) | 0.544
19 | CC[C@H]1OC(=O)[C@H](C)[C@@H](O[C@H]2C[C@@](C)(OC)[C@@H](O)[C@H](C)O2)[C@H](C)[C@@H](O[C@@H]2O[C@H](C)C[C@H](N(C)C)[C@H]2O)[C@](C)(O)C[C@@H](C)/C(=N\OCOCCOC)[C@H](C)[C@@H](O)[C@]1(C)O [Roxithromycin] (23.8929 µM) | 0.472

Row | Compound | fraction of cells in G1 phase
20 | CC(C(=O)O)c1cccc(Oc2ccccc2)c1 (stereo not drawn) [Fenoprofen] (82.5501 µM) | 0.502
21 | O=C(O)CCC(=O)c1ccc(-c2ccccc2)cc1 [Fenbufen] (78.6509 µM) | 0.572
22 | CN(C)CC/C=C1/c2ccccc2COc2ccc(CC(=O)O)cc21 [Olopatadine] (59.2729 µM) | 0.431
23 | CN1CCN(C2=Nc3cc(F)ccc3Cc3ccccc32)CC1 [Fluperlapine] (64.6434 µM) | 0.512
24 | NC(=O)c1ncn([C@@H]2O[C@H](CO)[C@@H](O)[C@H]2O)n1 [Ribavirin] (81.8972 µM) | 0.481
25 | C[N+](C)(C)[C@@H](Cc1c[nH]c(=S)[nH]1)C(=O)[O-] [Ergothioneine] (87.2209 µM) | 0.464
26 | CO[C@H]1/C=C/O[C@@]2(C)Oc3c(C)c(O)c4c(O)c(c(/C=N/N5CCN(C)CC5)c(O)c4c3C2=O)NC(=O)/C(C)=C\C=C\[C@H](C)[C@H](O)[C@@H](C)[C@@H](O)[C@@H](C)[C@H](OC(C)=O)[C@@H]1C [Rifampicin] (24.3025 µM) | 0.502
27 | CC(=O)O[C@H]1C(=O)[C@@]2(C)[C@H]([C@H](OC(=O)c3ccccc3)[C@]3(O)C[C@H](OC(=O)[C@H](O)[C@@H](NC(=O)c4ccccc4)c4ccccc4)C(C)=C1C3(C)C)[C@]1(OC(C)=O)CO[C@@H]1C[C@@H]2O [Taxol] (23.4212 µM) | 0.481
28 | C[C@H]1c2cccc(O)c2C(O)=C2C(=O)[C@]3(O)C(O)=C(C(N)=O)C(=O)[C@@H](N(C)C)[C@@H]3[C@@H](O)[C@@H]21 [Doxycycline HCl] (44.9999 µM) | 0.53
29 | CCCCCN(CCCCC)C(=O)C(CCC(=O)O)NC(=O)c1ccc(Cl)c(Cl)c1 (stereo not drawn) [Lorglumide] (43.5334 µM) | 0.482
30 | Cc1ccc(S(=O)(=O)NC(=O)NN2CC3CCCC3C2)cc1 (stereo not drawn) [Gliclazide] (61.8397 µM) | 0.51
31 | C[C@@H]1CCC[C@H](C)N1NC(=O)c1ccc(Cl)c(S(N)(=O)=O)c1 [Clopamide] (57.8284 µM) | 0.525
32 | COC(=O)Nc1nc2cc([S+]([O-])c3ccccc3)ccc2[nH]1 (stereo not drawn) [Oxfendazole] (63.421 µM) | 0.536
33 | CC(=O)OCC(=O)[C@@]1(O)CC[C@H]2[C@@H]3CCC4=CC(=O)CC[C@]4(C)[C@H]3[C@@H](O)C[C@@]21C [Hydrocortisone 21-acetate] (49.4428 µM) | 0.494
34 | O=c1[nH]c(=O)n([C@H]2C[C@H](O)[C@@H](CO)O2)cc1F [Floxuridine] (81.2358 µM) | 0.514
35 | COc1cc([C@@H]2c3cc4c(cc3[C@@H](O[C@@H]3O[C@@H]5CO[C@@H](C)O[C@H]5[C@H](O)[C@H]3O)[C@H]3COC(=O)[C@H]23)OCO4)cc(OC)c1O [Etoposide] (33.9806 µM) | 0.496
36 | O=C(O)c1cn(-c2ccc(F)cc2)c2cc(N3CCNCC3)c(F)cc2c1=O [Sarafloxacin HCl] (51.8977 µM) | 0.444
37 | CNC1(C)C2CCC(C2)C1(C)C (stereo not drawn) [Mecamylamine HCl] (119.548 µM) | 0.486
38 | CN1CCCCC1CCN1c2ccccc2Sc2ccc([S+](C)[O-])cc21 (stereo not drawn) [Mesoridazine besylate] (51.7354 µM) | 0.476
